Hits are enriched below; roughly 9.3% of the tested compounds scored in any of these assays.
VACV mCherry inh: inhibitors of vaccinia virus infection (mCherry reporter signal); Vaccinia virus mCherry reporter infection, fluorescence; Potency, µM (doses to about 36.5 µM), for inactives: at the highest dose activity change, negative = inhibition, usual class: inhibitors; 310,000 tested, 0.63% active; calls by dose curve; tested in A549 cells; note: potency is the fitted concentration of half-maximal effect; nearly all actives have a fitted effect of over 35% in size
Sm TGR block: blocks Schistosoma mansoni thioredoxin glutathione reductase; purified TGR, DTNB reduction, TNB absorbance 405 nm; Potency, µM (series often up to 114 µM), for the others: top-dose activity change, negative = inhibition, usual class: inhibitors; 360,000 tested, 3% active; AID 485364; note: potency is the fitted concentration of half-maximal effect; nearly all actives have a fitted effect of over 60% in size
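Kinetic colorimetric format: TGR-catalysed, NADPH-driven DTNB reduction monitored via TNB absorbance. Enzyme dispensed at 20 nM; compound exposure 15 min at room temperature before reaction start.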
Vaccinia Venus: vaccinia inhibition (Venus reporter) | Vaccinia virus Venus reporter expression, fluorescence | Potency, µM (titrated, usually from 36.5 µM), for inactives: top-dose activity change, negative = inhibition, most hits filed as inhibitors | 330,000 tested, 0.46% active; calls by dose curve; tested in A549 cells; note: potency is the fitted concentration of half-maximal effect; nearly all actives have a fitted effect of over 30% in size
HCV inhibitor: HCV inhibition; Huh7.5.1 HCVcc-Cre infection, luciferase reporter, 44 h; Potency, µM (top dose mostly 41.8 µM), without a hit: at the top dose activity change, negative = inhibition, most hits filed as inhibitors; 340,000 tested, 3.4% active; AID 651820; note: potency is the fitted concentration of half-maximal effect
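Cells (1,000/well) were plated 4 h before compound, then infected with HCVcc-Cre virus (~0.5 moi). After 44 h further culture, infection was read as luciferase luminescence following a 15 min substrate incubation at room temperature.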
FMDV inh: blocks foot and mouth disease virus; FMDV antiviral cell-based qHTS; Potency, µM (top dose mostly 57.9 µM), for the others: at the top dose activity change, negative = inhibition, hits mostly inhibitors; 410,000 tested, 1.2% active; AID 1159524; calls by dose curve; tested in HEK293T cells; note: read-out not given here; potency is the fitted concentration of half-maximal effect; nearly all actives have a fitted effect of over 45% in size
HCMV antiviral: blocks human cytomegalovirus replication; HFF cells, HCMV-luciferase reporter, 72 h; hits give low values; AID 1259415; activity change, negative = inhibition, % at 57.5 µM; 410,000 tested, 4.5% active; in the data active = activity change below about -60%; inconclusive = no clear call, values can overlap the other calls; inactive = above about -39%
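HFF cells seeded 16 h at 37C, treated with compounds, infected with luciferase-reporter HCMV at MOI 1 PFU/cell; luciferase read at 72 h post infection, normalized to buffer-only and Salinomycin controls.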
An asterisk follows results filed as active; i = inactive; ? = inconclusive; · = no result given; + = active, no number; ! = not active in a repeat; [ ] = dose if it differs, or a comment. Unless noted, calls come from the whole dose curve; as a rule, active = well fitted curve in the direction sought with a large enough effect; inconclusive = small, poorly fitted or top-dose-only effect, or another doubt; inactive = no such curve, though single readings can be large; an effect the other way counts as inactive or inconclusive. % is set by controls: 0 for no effect and ±100 for the full control effect.

SMILES	VACV mCherry inh	Sm TGR block	Vaccinia Venus	HCV inhibitor	FMDV inh	HCMV antiviral
CC(=O)N1CCc2c(sc(NC(=O)CSc3ccc(F)cc3)c2-c2nc3ccccc3s2)C1	-4.5%[7.34 µM]	-6.4%	-1.2%[7.34 µM]	·	0.0%	-96.2*
NC(=O)c1sc2nc3c(c(-c4ccco4)c2c1N)CCCC3	·	-21.7%	·	-27.2%	?	-64.3*
CCCCCCOc1ccc(NC(=O)CC2C(=O)N(CC)C(=S)N2Cc2ccco2)cc1 (configuration not stated)	?	-4.2%	?	?	-11.6%	-90.2*
COc1ccc(Nc2nc(-c3ccccc3O)nc3ccccc23)cc1	?	1.6%	?	?	?	?
COc1cc(OCc2ccccc2)c2c(CCC(=O)O)cc(=O)oc2c1	-12.1%	·	-1.5%	-3.6%	-24.7%	5.5
CCN(CC)CCCNC(=S)N1CCN(c2nc(-c3ccccc3)cs2)CC1	-22.9%	?	?	7.94µM*	-25.5%	-31.5
COc1ccc(CCNC(=O)c2c(C)nn(CC(C)C)c2Cl)cc1OC	-5.3%	0.0%	-21.3%	?	-6.1%	10.4
CNc1nc2cnc(-c3ccc(OC)c(OC)c3)cc2n1Cc1ccccc1	·	·	·	·	·	-7.7
COc1ccc(CCNc2c3ccccc3nc3ccccc23)cc1OC	-10.9%[7.34 µM]	18.9%	-6.6%[7.34 µM]	?	-20.0%	-102.4*
COc1cccc(N2C(=O)CC(N3CCN(C(=O)c4ccco4)CC3)C2=O)c1 (configuration not stated)	2.4%	?	0.0%	3.9%	-23.2%	10.1
Cc1cc(C)n(-c2ccc(C(=O)Nc3ccc4c(c3)OCO4)cc2)n1	·	12.1%	-24.7%	?	-14.7%	-11.1
Cc1ccc(OCC(=O)NCCNC(=O)COc2ccc(C)cc2)cc1	-2.2%	9.8%	-10.4%	13.5%	1.9%	32.1
Cc1ccc(N(C(=O)CNC(=O)c2ccco2)C(C(=O)NC2CCCCC2)c2ccncc2)c(C)c1 (configuration not stated)	-21.4%	-14.9%	-5.7%	-7.8%	22.1%	5.6
CCN1C(=O)N(C)C2(c3ccccc3)N(C)C(=O)N(C)C12c1ccccc1 (configuration not stated)	·	0.7%	-8.2%	13.7%	-3.9%	3.5
CCOC(=O)c1cnc(SC)nc1Oc1cccc(NS(=O)(=O)c2ccc(F)cc2)c1	·	8.6%	·	?	2.3%	-18.8
CCCN1C(=O)c2ccccc2NC1c1ccc(OC)c(CSc2ccccn2)c1 (configuration not stated)	-11.5%	1.3%	-5.5%	?	0.0%	-39.2
COCCN(CCOC)c1nc(-c2ccc(C)cc2)nc2ccccc12	·	-20.4%	·	-27.6%	7.1%	-27.3
CCCCN(CCO)c1ncnc2sc(-c3ccccc3)cc12	·	-3.0%	·	17.8µM*	-18.7%	14.8
CCC(=O)Nc1cc2nn(-c3ccc(C)cc3)nc2cc1C	0.5%	-1.8%	-23.5%	2.2%	6.31µM*	-66.1*!
COc1ccc(C(CNC(=O)C(C)(C)Oc2ccc(Cl)cc2)N2CCCCC2)cc1 (configuration not stated)	-20.4%	-16.4%	-16.2%	1.5%	0.0%	-10.0
Cc1ccc(NC(=O)CN2C(=O)S/C(=C\c3cc(C)n(C)c3C)C2=O)cc1	i	-5.3%	2.8%	-26.2%	·	-17.7
O=c1oc2c(CN3CCOCC3)c(O)ccc2c2ccccc12	·	0.0%	-12.6%	?	9.5%	29.0
Cc1ccc(CN2CC(C(=O)Nc3nnc(SCc4c(Cl)cccc4Cl)s3)CC2=O)cc1 (configuration not stated)	-13.8%	-4.1%	-13.7%	8.8%	-11.6%	-34.8
CCNc1nc(C)cc(COC)c1C#N	-22.3%	25.1µM*	-7.5%	2.5%	-3.6%	81.5
C=C1C=C(C)n2ncc(C(=O)N(CCc3ccccc3)Cc3ccccc3)c2N1	-12.8%	·	-10.7%	·	·	·
SMILES	VACV mCherry inh	Sm TGR block	Vaccinia Venus	HCV inhibitor	FMDV inh	HCMV antiviral
CCCCCc1c(-c2ccccc2)ncn1CCc1ccccc1OC	-6.3%	·	3.5%	·	-7.5%	?
CN(c1ncnc(N)c1[N+](=O)[O-])C1CCCCC1	·	5.5%	·	?	-14.1%	-94.0*
CSCCC(NS(=O)(=O)c1ccc(Br)cc1)C(=O)OCC(=O)NC1CC1 (configuration not stated)	i	-1.1%	-15.5%	6.5%	8.1%	-64.9*
CCOC(=O)c1c(NC(=O)CSc2nnc(-c3cccc(C)c3)n2CC)sc(C(C)=O)c1C	·	5.6%	?	3.55µM*	?	22.2
O=C1CN(C(=O)COC(=O)c2ccc(Br)o2)c2ccccc2N1	·	·	·	0.2%	-2.8%	-102.4*
CCN(CC)S(=O)(=O)c1ccc(C)c(NC(=O)CNc2cccc(S(=O)(=O)N3CCOCC3)c2)c1	-28.0%	2.3%	-4.9%	?	-27.3%	-4.2
Oc1ccc(/C=N/N2CCN(C3c4ccccc4-c4ccccc43)CC2)cc1O	?	10µM*	-14.9%	-3.8%	?	-26.8
CCS(=O)(=O)c1ncc(Cl)c(C(=O)Nc2ccc(S(=O)(=O)N(C)c3ccccc3)cc2)n1	-28.1%	0.501µM*	14.1µM*!	?	22.4µM*	-100.9*
CC(C)CN1CCC(=O)N([C@H](CSc2ccccc2)Cc2ccccc2)CC1	-3.5%	?	-13.7%	?	-29.1%	17.0
CCOc1ccc(CNC(=O)c2ccc(Sc3ccc(C)cc3)c(N)c2)cc1OC	-27.0%	-1.1%	-28.8%	·	?	-62.1*
COc1ccc(-n2c(C)cc(C(=O)COc3ccc(C)nc3[N+](=O)[O-])c2C)cc1	-6.3%	-30.4%	-4.5%	?	?	-90.0*
Cc1ccccc1Oc1ncnc(N)c1[N+](=O)[O-]	i	-2.6%	-16.0%	4.0%	-12.9%	-32.8
CC(=O)Nc1ccc(S(=O)(=O)N(C)c2ccccc2)cc1	·	-12.6%[11.4 µM]	·	-12.0%	-11.6%	-14.9
CCCCC(=O)NCCc1ccc(S(N)(=O)=O)cc1	·	2.3%	·	3.7%	-3.5%	6.0
CCOC(=O)c1c(C)n(Cc2ccco2)c2ccc(OC)cc12	-7.2%	?	-22.5%	12.6µM*	-10.1%	-8.4
Cc1cn2c(=O)cc(COC(=O)c3cccc(NC(=O)C(C)Oc4ccccc4)c3)nc2s1 (configuration not stated)	i	-9.2%	-14.7%	·	5.9%	-64.4*
CC(=O)c1ccc(NC(=O)CSc2nnc(Cn3cnc4ccccc43)o2)cc1	-10.6%	0.0%	-13.3%	11.0%	6.9%	-14.4
Cc1cccn2c(=O)c3cc(C(N)=S)c(=N)n(CCCOC(C)C)c3nc12	-14.9%	?	-13.3%	11.2µM*	-9.9%	?
C/C(=C\COc1cc(=O)[nH]c2ccccc12)CCC(O)C(C)(C)O (configuration not stated)	1.1%	-10.8%	-4.2%	0.316µM*	-21.5%	31.7
O=C(c1ccc(CSc2nc3ccncc3[nH]2)cc1)N1CCCCC1	-5.3%	-1.3%	-11.0%	0.6%[8.37 µM]	-14.4%	10.5
O=C(N/N=C/c1cc(Cl)ccc1O)C(=O)Nc1ccccc1OC(F)(F)C(F)F	14.1µM*	0.4%	?	?	-25.5%	-88.5*
Cc1ccc2cccc(OCC(=O)NCc3ccco3)c2n1	·	44.7µM*	·	-12.8%	6.4%	-29.1
CCCCNC(=O)c1ccc2c(c1)N=C(CC)c1ccccc1S2	-3.0%	5.5%	-27.6%	·	-9.1%	-35.4
